Reference: publication PMC4336329 (PLoS ONE, 2015)
The whole screen tested about 310,000 compounds, of which about 14,000 (4.5%) showed an effect of 50% or more. Effects have a minus sign here. This excerpt belongs to a sample that is enriched for strong results.

What follows are compounds tested against human ether-à-go-go-related gene (hERG) potassium channel (human, UniProt Q12809) (assay: primary screen, population patch clamp on CHO cells stably expressing hERG; higher = less effect of the substance).
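Note: peak tail current of the secondary pulse compared with the same well before compound.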

Sequence of human ether-à-go-go-related gene (hERG) potassium channel (Q12809 whole entry, looked up): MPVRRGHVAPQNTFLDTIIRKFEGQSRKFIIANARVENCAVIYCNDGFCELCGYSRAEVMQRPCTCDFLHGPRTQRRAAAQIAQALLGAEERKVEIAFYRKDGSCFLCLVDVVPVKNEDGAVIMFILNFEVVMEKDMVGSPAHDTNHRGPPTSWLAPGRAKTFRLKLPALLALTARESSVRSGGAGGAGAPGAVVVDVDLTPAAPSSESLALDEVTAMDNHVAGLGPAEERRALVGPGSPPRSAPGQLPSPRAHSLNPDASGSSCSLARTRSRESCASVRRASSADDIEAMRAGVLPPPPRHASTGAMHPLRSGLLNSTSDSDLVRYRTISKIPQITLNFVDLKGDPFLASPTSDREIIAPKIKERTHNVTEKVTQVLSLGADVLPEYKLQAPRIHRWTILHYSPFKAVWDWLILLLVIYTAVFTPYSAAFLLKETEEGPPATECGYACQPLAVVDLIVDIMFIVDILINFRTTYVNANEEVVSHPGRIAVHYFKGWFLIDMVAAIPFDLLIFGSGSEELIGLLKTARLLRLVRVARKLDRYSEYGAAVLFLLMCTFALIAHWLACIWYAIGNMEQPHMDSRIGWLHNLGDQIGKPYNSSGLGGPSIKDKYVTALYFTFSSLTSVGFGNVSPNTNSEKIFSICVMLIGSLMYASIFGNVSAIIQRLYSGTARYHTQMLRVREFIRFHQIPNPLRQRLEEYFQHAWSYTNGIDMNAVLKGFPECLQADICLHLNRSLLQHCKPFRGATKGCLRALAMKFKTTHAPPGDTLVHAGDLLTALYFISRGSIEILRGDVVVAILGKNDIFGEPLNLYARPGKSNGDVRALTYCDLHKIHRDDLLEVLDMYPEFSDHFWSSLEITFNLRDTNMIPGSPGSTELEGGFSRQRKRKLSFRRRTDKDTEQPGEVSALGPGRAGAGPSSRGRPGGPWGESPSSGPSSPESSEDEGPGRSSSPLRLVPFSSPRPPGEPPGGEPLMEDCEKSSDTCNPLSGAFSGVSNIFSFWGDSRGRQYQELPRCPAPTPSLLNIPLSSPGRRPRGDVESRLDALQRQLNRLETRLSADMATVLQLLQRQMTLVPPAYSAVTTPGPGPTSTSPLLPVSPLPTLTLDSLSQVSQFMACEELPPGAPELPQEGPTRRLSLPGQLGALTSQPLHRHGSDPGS

Compound	hERG current change (%, negative = inhibition) at 10uM
O=C(NCCN1CCN(C(=O)c2cccs2)CC1)c1cccs1	-35.8%
COc1ccc(NC(=S)N(CCN(C)C)Cc2cccs2)cc1	-33.9%
CN1CCN(C(=O)C(C(=O)c2ccc(F)cc2)n2ccccc2=O)CC1 (stereo not shown)	-1.24%
NC(=O)CN1C2CCC1CC(NC(=O)C1CC1)C2 (stereo not shown)	14.7%
COc1nc(N)c(S(=O)(=O)c2ccccc2)cc1C#N	-19%
CSc1ccccc1C(=O)N1CCOCC1	20%
CCOC(=O)c1c(CN2CCOCC2)oc2ccc(OC(C)=O)cc12	13.9%
Cc1c(O)ccc2c(CN3CCN(Cc4ccccc4)CC3)cc(=O)oc12	-61.9%
CCS(=O)(=O)Nc1cccc(C2=NN(C(=O)c3ccco3)C(c3ccco3)C2)c1 (stereo not shown)	-4.98%
CCOC(=O)C1=C(COC(=O)c2cccc(N(C)C)c2)NC(=O)NC1C (stereo not shown)	2.49%
Cc1ccc(-c2nn(-c3cccc(F)c3)cc2CNCCc2ccncc2)o1	-53.6%
Cc1ccc(S(=O)(=O)CCC(=O)OC(C)C(=O)NC2CCCCC2C)cc1 (stereo not shown)	-1.21%
O=C(C1=C[C@@H](c2ccc3c(c2)OCO3)C[C@@H](OCCCCO)O1)N1CCOCC1	7.64%
Fc1ccc(-c2noc(C3CCN(Cc4cccnc4)CC3)n2)cc1	-51.5%
CCOc1ccc(-c2nc(N)ncc2Oc2ccc(OC)cc2)c(O)c1	-2.1%
Cc1ccc(CN2CCN(Cc3cnn(-c4ccc(Cl)cc4)c3)CC2CCO)o1 (stereo not shown)	-69.8%

Compound	hERG current change (%, negative = inhibition) at 10uM
Cn1cccc1-c1nc2ccc([N+](=O)[O-])cc2[nH]1	4.4%
CCCN1CNC(=S)N(Cc2ccccc2)C1	12.2%
COc1cccc2cc(C(C)N(CCCN3CCOCC3)C(=S)Nc3ccccc3C)oc12 (stereo not shown)	-7.78%
N#Cc1ccccc1NC(=O)c1ccccc1OCC(=O)Nc1ccc2c(c1)oc1ccccc12	16.2%
O=C(CCc1nnc2ccc(N3CCC4(CC3)OCCO4)nn12)Nc1ccc(F)cc1	-40.2%
CC(C)c1cccc(C(C)C)c1NC(=O)COC(=O)[C@H](C)NC(N)=O	16.8%
COc1cc(C(C)=O)ccc1OCC(=O)Nc1ccc2nc(C)sc2c1	13.4%
Cc1ccc(NC(=S)N2CCn3cccc3C2c2cccnc2)cc1 (stereo not shown)	-37.3%
COc1ccc(OC)c(S(=O)(=O)N2CCN(C(=O)c3cc(C4CC4)nn3-c3ccccc3)CC2)c1	-11.1%
CCCCOC(=O)Cn1c(=O)oc2ccc(C)cc21	5.97%
CCOC(=O)C1(CCOc2ccccc2)CCN(Cc2cccs2)CC1	-81.8%
COc1ccccc1CN1CCCC(C(=O)c2ccccc2SC)C1 (stereo not shown)	-71.1%
CC(C)(C)c1cc(CN2CCC(O)CC2)cc(C(C)(C)C)c1O	-70.1%
Cc1ccc(C(=O)OCC(=O)Nc2ncc(C(F)(F)F)cc2Cl)cc1NC(=O)c1ccco1	-50.1%
CCOC(=O)C1=CC[C@H]2c3c(c4ccccc4n3C)C(=O)C1N2S(=O)(=O)c1ccc(C)cc1	-4.05%
